Assay results: PubChem BioAssay
Activity calls are given as the source filed them. The rule behind the calls is not given here.

These compounds were tested against Pantothenate synthetase (Mycobacterium tuberculosis (strain ATCC 25618 / H37Rv)) (UniProt P9WIL5) (assay: Coupled enzyme confirmation of inhibitors against recombinant Mtb PanC (AID 375;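 note: 0% = full reaction with vehicle and 100% = no enzyme background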)). Details: coupled enzyme assay; at 10 µM, active compounds read high.
Chain of Pantothenate synthetase (Mycobacterium tuberculosis (strain ATCC 25618 / H37Rv)) (P9WIL5 whole entry, looked up): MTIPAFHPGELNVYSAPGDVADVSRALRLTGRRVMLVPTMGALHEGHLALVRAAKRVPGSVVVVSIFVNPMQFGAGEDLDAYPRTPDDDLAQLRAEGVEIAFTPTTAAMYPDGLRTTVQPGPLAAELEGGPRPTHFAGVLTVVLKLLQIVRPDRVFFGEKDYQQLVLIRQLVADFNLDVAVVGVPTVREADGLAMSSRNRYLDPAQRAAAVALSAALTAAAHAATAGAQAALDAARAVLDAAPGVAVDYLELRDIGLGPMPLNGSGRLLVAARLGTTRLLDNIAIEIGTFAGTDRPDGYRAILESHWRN

Q: For `CC(C)CNC(=O)c1ccccc1NC(=O)CN(c1ccc2c(c1)OCCO2)S(C)(=O)=O`, which inhibition is on record?
A: 0% (inactive)

Q: `C=CCn1c(SCC(=O)Nc2cccc(OC)c2)nnc1-c1cccnc1` was tested. Which inhibition did it give?
A: 0% (inactive)

Q: How did the inhibition turn out when `Cc1ccc(C(=O)CSc2nnc(CNc3ccc(C)cc3C)o2)cc1` was run?
A: 7% (inactive)

Q: `COC(=O)c1c(C)oc2ccc(NS(=O)(=O)c3cccs3)cc12` was tested. Which inhibition did it give?
A: 0% (inactive)

Q: How did the inhibition turn out when `CCOc1ccc(-c2nc(C#N)c(N3CCN(C)CC3)o2)cc1` was run?
A: 2% (inactive)

Q: With `CCOC(=O)CSc1nnc(Cn2nnc(-c3ccccc3)n2)n1CC` as the compound, how does the inhibition read?
A: 4% (inactive)

Q: `O=C(CN(C(=O)CCC(=O)Nc1nccs1)c1ccccc1F)NCC1CCCO1` (centres undefined) was tested. Which inhibition did it give?
A: 2% (inactive)

Q: With `O=C(NC1CCCCCC1)C1CCCN(S(=O)(=O)c2cccs2)C1` (centres undefined) as the compound, how does the inhibition read?
A: 0% (inactive)

Q: How did the inhibition turn out when `CC(=O)SCCC(=O)Nc1ccccc1` was run?
A: 0% (inactive)

Q: For `Cc1cc2ccccn2c1C(=O)c1ccncc1`, which inhibition is on record?
A: 5% (inactive)

Q: Which inhibition does the source give for `C=CCn1c(=O)c2ccccc2n2c(SC(C)C(=O)Nc3nc(-c4ccccc4)cs3)nnc12` (centres undefined) here?
A: 4% (inactive)

Q: How did the inhibition turn out when `CCc1ccccc1N1C(=O)C2CC(C)=C(C)CC2C1=O` (centres undefined) was run?
A: 0% (inactive)

Q: How did the inhibition turn out when `Nn1c(SCC(=O)Nc2ccc(F)cc2)nnc1-c1cccnc1` was run?
A: 0% (inactive)

Q: With `COc1ccccc1CN1C(=S)SC(C)(C)C1NO` (centres undefined) as the compound, how does the inhibition read?
A: 0% (inactive)

Q: For `OC(CN1CCOCC1)Cn1c(-c2cccc(Cl)c2)nc2ccccc21` (centres undefined), which inhibition is on record?
A: 4% (inactive)

Q: `Cc1ccc(C(=O)Nc2ccc(Cl)cn2)cc1S(=O)(=O)N1CCOCC1` was tested. Which inhibition did it give?
A: 0% (inactive)

Q: Which inhibition does the source give for `COCCn1c(C)cc(C(=O)CSc2nc3ccccc3c(=O)[nH]2)c1C` here?
A: 0% (inactive)

Q: Which inhibition does the source give for `CC(=O)[C@@]1(O)CC[C@H]2[C@@H]3CCC4=CC(=O)CC[C@]4(C)[C@H]3[C@@H](O)C[C@@]21C` here?
A: 0% (inactive)

Q: How did the inhibition turn out when `O=C(c1ccc2c(c1)OCCO2)C1CCN(C(=O)c2ccc(F)cc2)CC1` was run?
A: 0% (inactive)

Q: How did the inhibition turn out when `O=C(c1ccco1)N1CCN(C(=O)C2CC(c3ccc(F)cc3)=NO2)CC1` (centres undefined) was run?
A: 0% (inactive)

Q: How did the inhibition turn out when `CC(C)(C)c1ccc(C(=O)N2CCC(C(=O)NCc3ccncc3)CC2)cc1` was run?
A: 0% (inactive)

Q: `O=C(Nc1ccc(N2C(=O)C3C4C=CC(C4)C3C2=O)cc1)Nc1cccnc1` (centres undefined) was tested. Which inhibition did it give?
A: 0% (inactive)

Q: Which inhibition does the source give for `Cc1cnc(C(=O)Nc2ccc(N3CCN(C(=O)OC(C)(C)C)CC3)cc2)cn1` here?
A: 0% (inactive)

Q: How did the inhibition turn out when `Cc1ccccc1N1OC2C(=O)N(c3ccc(F)cc3)C(=O)C2C1c1ccccn1` (centres undefined) was run?
A: 3% (inactive)
